Shown are actives, neighbours in structure and some others; about 2.4% of the full set was active somewhere.
POLH inh = inhibitors of human DNA polymerase eta | 1.2% of 390,000 active | Q9Y253 | Potency, µM (highest dose often 114 µM), inactives show top-dose activity change, negative = inhibition, actives largely listed as inhibitors | AID 588591 | recombinant Pol eta, fluorescent DNA replication assay; note: % is set by controls: 0 for no effect and ±100 for the full control effect
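Pol eta at 10 nM preincubated with compounds 15 min at room temperature; reaction started with fluorescent substrate (50 nM final) and read kinetically at 0 and 10 min.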
WRN inhibitor = WRN helicase (human) inhibition. Potency, µM (top dose mostly 114 µM), inactives show top-dose activity change, negative = inhibition, hits mostly inhibitors. 0.46% of 360,000 active. Q14191. WRN helicase unwinding, fluorescent forked duplex, kinetic; note: % is set by controls: 0 for no effect and ±100 for the full control effect; nearly all actives have a fitted effect of over 55% in size
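Kinetic red-fluorescence monitoring (525/598 nm) tracks WRN helicase activity after 100 nM fluorophore-quencher forked duplex and 2 mM ATP are added to 20 nM enzyme pretreated 15 min at room temperature with compound.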
POLK inh = blocks human DNA polymerase kappa activity | 0.53% of 400,000 active | Potency, µM (titrated, usually from 107 µM), for inactives: top-dose activity, negative = inhibition, most hits filed as inhibitors | purified Pol kappa, fluorescent DNA synthesis assay, 10 min | Q9UBT6; note: % is set by controls: 0 for no effect and ±100 for the full control effect
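Readout: fluorescence, taken kinetically at 0 and 10 min. Conditions: 10 nM Pol kappa, 15 min RT compound preincubation, 50 nM substrate final. Controls: enzyme-free buffer wells.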
Pol beta inh = blocks human DNA polymerase beta activity | Pol beta primer extension/strand displacement, fluorescence kinetic | Potency, µM (doses to about 114 µM), without a hit: top-dose activity change, negative = inhibition, hits mostly inhibitors | AID 485314 | P06746 | 1.3% of 340,000 active; note: % is set by controls: 0 for no effect and ±100 for the full control effect
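Enzyme-only controls used 10 nM Pol beta; buffer lacking enzyme served as negative control. Compound preincubated 15 min, then 50 nM substrate added; 0 and 10 min reads at room temperature.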
Pol iota inh = blocks human DNA polymerase iota activity; Q9UNA4; Pol iota fluorescent replication assay, 10 min; Potency, µM (doses to about 115 µM), without a hit: top-dose activity, negative = inhibition, actives largely listed as inhibitors; 1% of 390,000 active
Target sequence (Q9UNA4 whole entry, looked up): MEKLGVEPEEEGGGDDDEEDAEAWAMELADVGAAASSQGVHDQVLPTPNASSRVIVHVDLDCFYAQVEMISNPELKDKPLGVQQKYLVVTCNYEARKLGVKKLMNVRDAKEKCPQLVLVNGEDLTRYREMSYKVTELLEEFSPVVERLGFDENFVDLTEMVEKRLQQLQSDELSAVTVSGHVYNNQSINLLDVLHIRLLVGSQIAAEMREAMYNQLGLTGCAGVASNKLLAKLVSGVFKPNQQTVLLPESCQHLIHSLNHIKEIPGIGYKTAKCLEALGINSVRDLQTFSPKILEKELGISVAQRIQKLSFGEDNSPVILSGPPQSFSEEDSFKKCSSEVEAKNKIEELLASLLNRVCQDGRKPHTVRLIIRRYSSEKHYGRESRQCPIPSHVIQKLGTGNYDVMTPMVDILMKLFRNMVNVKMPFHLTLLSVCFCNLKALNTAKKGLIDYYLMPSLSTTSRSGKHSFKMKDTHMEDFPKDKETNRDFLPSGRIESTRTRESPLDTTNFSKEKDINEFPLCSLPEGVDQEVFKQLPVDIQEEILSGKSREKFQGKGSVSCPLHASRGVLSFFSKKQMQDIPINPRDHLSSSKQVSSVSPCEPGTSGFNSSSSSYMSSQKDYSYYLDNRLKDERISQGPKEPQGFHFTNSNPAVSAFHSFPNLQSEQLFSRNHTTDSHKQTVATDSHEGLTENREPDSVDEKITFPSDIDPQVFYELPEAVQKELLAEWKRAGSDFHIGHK
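Fluorescent replication assay read twice, at 0 min and 10 min after adding 50 nM (final) substrate. Enzyme (10 nM) and compounds were first incubated 15 min at room temperature; enzyme-free buffer wells were negative controls.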
FEN1 inhibitor = inhibitors of human flap endonuclease 1; 0.35% of 390,000 active; Potency, µM (doses to about 114 µM), for inactives: at the highest dose activity change, negative = inhibition, hits mostly inhibitors; Recombinant FEN1 flap cleavage, fluorescence, 15 min; AID 588795; P39748; note: % is set by controls: 0 for no effect and ±100 for the full control effect; nearly all actives have a fitted effect of over 65% in size
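Potency values derive from four-parameter Hill fits of normalized qHTS data. The reaction used 10 nM FEN1 preincubated 15 min at room temperature with compound, then 50 nM DNA substrate, read at 0 and 15 min.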
Numbers without * were called inactive; u = inconclusive; x = not tested or not shown; [ ] = another dose, or the depositor's remark. Calls come from the whole dose curve; as a rule, active = well fitted curve in the direction sought with a large enough effect; inconclusive = small, poorly fitted or top-dose-only effect, or another doubt; inactive = no such curve, though single readings can be large; an effect the other way counts as inactive or inconclusive. Potency is the fitted concentration of half-maximal effect.

SMILES | POLH inh | WRN inhibitor | POLK inh | Pol beta inh | Pol iota inh | FEN1 inhibitor
CCCCn1c(=O)[nH]c2nc3cc(N)ccc3nc2c1=O | -10.1% | 50.1µM* | -8.2% | 5.62µM* | 1.26µM* | u
CC(C)C(NC(=O)OCc1ccccc1)C(=O)OCC(=O)NC1CC1 (configuration not stated) | -20.2% | 4.0% | 1.2% | -9.2% | 25.1% | 0.0%
COc1ccc2c(c1)C1OCCC1C(c1ccco1)N2 (configuration not stated) | -3.9% | -4.4% | -19.3% | x | 79.4µM* | 1.4%
CCC1Sc2ccc(S(=O)(=O)CCC(=O)Nc3c(Cl)cc(OC)cc3OC)cc2NC1=O (configuration not stated) | u | -28.9% | -18.7% | 79.4µM* | -7.2% | 12.0%
COc1ccc(C(=O)CSc2nnc(-c3ccco3)c(-c3ccco3)n2)cc1 | 12.6µM* | u | -75.0% | 12.6µM* | u | u
C/C=C\C=C/C(=O)Nc1cccc(C2=NOC3(C2)C[C@@H](C(N)=O)N(C(=O)c2ccc(Cl)cc2)C3)c1 (some centres not stated) | -9.0% | 4.3% | -1.8% | -9.7% | 4.0% | 10.2%
Cc1ccccc1C(=O)Nc1nnc2n1CCS2 | -16.0% | x | -3.4%[60.1 µM] | 8.8% | 14.0% | 0.8%
COc1cc2c(O)cc(C(=O)O)c(-c3cc(OC)c(OC)c(OC)c3)c2cc1OC | 89.1µM* | -2.3%[11.6 µM] | 8.4% | x | u | -3.5%
O=C(Nc1nc2nc(-c3ccccc3)cc(=O)n2[nH]1)c1ccccc1 | -10.9% | -11.3% | -0.4% | 0.0% | 7.4% | -9.0%
COc1cc(/C=C2/C(=O)N(c3ccc(C(=O)O)cc3)N=C2C)cc(OC)c1O | u | -4.1%[11.6 µM] | -20.9% | 13.0% | 1.58µM* | u
COc1ccc2nc(-c3ccccc3)[nH]c2c1 | -8.4% | -14.7% | -20.0% | 1.5% | 15.8% | -19.7%
CCCCCCc1cc2cc(-c3nnc(-c4cc(OC)c(OC)c(OC)c4)o3)c(=O)oc2cc1O | u | -9.6% | -8.7% | 8.2% | 6.4% | -22.1%
CN(C)c1ccc(/C=C/c2c(Br)cnc3ccccc23)cc1 | x | x | -4.0% | x | -10.3% | -21.4%
Clc1ccc(-c2csc(N/N=C/c3cccnc3)n2)c(Cl)c1 | -17.9% | -32.7% | -24.6% | 79.4µM* | 111.3% | -11.0%
CCCn1c(=O)c2ccccc2n2c(SCC(=O)c3ccccc3)nnc12 | -0.8% | -10.6% | -13.4% | -25.3% | -5.3% | 0.7%
COc1ccc2c(C)nc(N/C(N)=N/S(=O)(=O)c3ccc(C)cc3)nc2c1 | -4.0% | -1.9% | -10.9% | -0.1% | 89.1µM* | 1.7%
CCNc1ccc(Br)cc(C(=O)/C=C/c2c(Cl)cccc2Cl)c1=O | 17.8µM* | u | u | 8.91µM* | 4.47µM* | u
O=C(/C=C/c1ccc(F)cc1)NCc1ccco1 | u | -16.6% | -33.9% | 56.2µM* | u | 0.5%
Cc1ccc(C)c(NC(=O)Cn2c(=O)n(CCCS(=O)(=O)C3CCCCC3)c(=O)c3ccccc32)c1 | -9.1% | x | -22.9% | 8.8% | -7.5% | 14.7%
CC(C)OC(=O)c1c2c(n3ccccc13)C(=O)c1ccccc1C2=O | u | 89.1µM* | -3.0% | -5.2% | 74.5% | u
Cc1cc2ccccn2c1C(=O)c1ccc(N/N=C/c2ccc(C(=O)O)cc2)c([N+](=O)[O-])c1 | 35.5µM* | -9.6% | -9.9% | u | u | -5.4%
COc1ccc(NC(=O)CCCc2nnc3n(C(C)C)c(=O)c4sccc4n23)cc1Cl | -18.9% | x | 10.1% | 0.0% | 18.2% | 59.6%
C#CCOCCOCCOCCNc1nc(N2CCN(C(=O)C(Cc3ccc(O)cc3)n3cc(C(N)CC(C)C)nn3)CC2)nc(N2CCN(C(=O)C(Cc3cc4ccccc4[nH]3)n3cc(C(N)Cc4ccc(O)cc4)nn3)CC2)n1 (configuration not stated) | x | x | x | 35.5µM* | x | x
COc1ccc(/C=C/c2nc(C#N)c(N3CCCCC3)o2)cc1OC | -22.2% | x | -5.2% | 7.4% | 0.4% | -28.9%
C=C(CCC12O[C@H](C(=O)O)[C@@](O)(C(=O)O)[C@](C(=O)O)(O1)[C@H](OC(=O)/C=C/[C@@H](C)C[C@@H](C)CC)[C@H]2O)[C@@H](OC(C)=O)[C@H](C)Cc1ccccc1 | x | x | 3.55µM* | x | x | x
SMILES | POLH inh | WRN inhibitor | POLK inh | Pol beta inh | Pol iota inh | FEN1 inhibitor
COc1ccc(Br)cc1CNc1ccc2[nH]c(=O)[nH]c2c1 | -24.2% | 2.9% | -3.9% | 36.5% | 9.2% | -6.5%
Cc1nn2c(=O)cc(COC(=O)c3ccc(NC(=O)c4cccs4)cc3)nc2s1 | -9.6% | x | -4.3%[60.1 µM] | 29.3% | 0.1% | -5.2%
O=C(Cc1ccc(S(=O)(=O)N2CCOCC2)s1)Nc1ccccc1Br | u | -7.3% | u | 35.5µM* | u | -15.4%
C=C1CCN(C(Cc2ccccc2)C(=O)O)S(=O)(=O)c2ccccc21 (configuration not stated) | x | x | 5.4% | x | -11.0% | -1.7%
Cc1ccc(NC(=O)c2c(C)oc3ncn(CC(C)C)c(=O)c23)nc1 | -2.8% | x | -8.0% | -6.9% | -8.1% | 10.8%
COC(=O)c1ccc2c(c1)C(C)(C)C(/C=C/c1ccccc1O)=[N+]2C | 18.5% | 56.2µM* | 35.5µM* | u | 28.2µM* | 50.1µM*
Cc1ccc(C)c(NC(=O)Cn2c(=O)n(CCC(C)C)c(=O)c3cccnc32)c1 | -11.1% | x | -5.3% | -14.0% | 25.4% | 4.6%
CCN(C(=O)COC(=O)/C=C/c1ccc(C)o1)c1c(N)n(Cc2ccccc2)c(=O)[nH]c1=O | -0.4% | 11.1% | -13.7% | x | 7.1% | -1.3%
CC(=O)NN1C(=O)c2ccc(Oc3ccc4c(c3)C(=O)N(NC(C)=O)C4=O)cc2C1=O | x | x | x | 11.2µM* | x | x
Nc1ccccc1Sc1ccc(C(=O)c2ccccc2C(=O)O)cc1[N+](=O)[O-] | u | -33.2% | -4.9% | -6.8% | -14.4% | -11.2%
Cc1ccc(Cn2c(C(C)Nc3nc(-c4ccc(C)cc4)cs3)nc3cc(Cl)c(Cl)cc32)cc1 (configuration not stated) | -28.5% | u | -13.1% | 31.6µM* | -15.4% | -28.6%
Cc1cccc(NC2=C/C(=N/S(=O)(=O)c3cccs3)c3ccccc3C2=O)c1 | -10.3% | -16.4% | -16.6% | 0.0% | -7.9% | -18.7%
Brc1cccc[n+]1CCC[n+]1ccccc1Br | x | x | -19.0% | x | u | 79.4µM*
S=c1nc(-c2ccc(Cl)cc2)[nH][nH]1 | -5.8% | -17.7% | -0.1% | 2.0% | 23.7% | 3.7%
O=C(O)c1ccc(N/N=C/c2cc3c(cc2[N+](=O)[O-])OCO3)cc1 | u | -12.5%[57.1 µM] | -13.7% | -12.5% | -4.7% | u
COCCn1c(=O)c(-c2ccc(OC)cc2)nc2cnc(Nc3cccc(OC)c3)nc21 | x | x | 1.6%[60.1 µM] | x | x | x

Screening data from PubChem BioAssay.
